Laboratory results from ChEMBL document CHEMBL4513216, “Probing the Open Global Health Chemical Diversity Library for Multistage-Active Starting Points for Next-Generation Antimalarials” (ACS Infect Dis, 2020).
In all, about 68,000 compounds went through this assay and about 2,700 (4%) showed an effect of 50% or more. Shown is part of a subset that was picked to be rich in strong results.

test system: Plasmodium berghei; assay: Screen against P. berghei liver stage (PbLuc), transformed with Luciferase, at 2uM; format: functional, HepG2; details: tested at 2 uM

Row | SMILES | INHIBITION [%]
1 | Cc1cccc(C(=O)NCc2ccnc(N(C)C)c2)n1 | -11.1
2 | Cc1cccc(COc2ccc(C(C)NC(=O)CNC(N)=O)cc2)c1 (centres undefined) | 32.26
3 | COCc1nnc(C(=O)N2CC(N3CCCCC3)C2)o1 | -13.03
4 | CCC1=N[C@@]2(CC[C@@H]3CN(S(=O)(=O)CC(C)C)C[C@@H]32)C(=O)N1CC | 47.53
5 | O=C(Nc1ccc(F)cc1)N(CCC(F)(F)F)C[C@H](O)CO | 5
6 | COCCOc1ncccc1C(=O)Nc1ccc(-n2cncn2)c(F)c1 | 69.41
7 | CCS(=O)(=O)CCNC(=O)[C@@]12CNC[C@@H]1CN(C1CCCC1)C2 | -13.8
8 | CC(C)(C)CC(=O)NCC(=O)NCC(O)c1ccc2ccccc2c1 (centres undefined) | -29.53
9 | COc1ccc(CNc2cnn(CC(F)F)c2)cc1 | -15.93
10 | CC(C)n1nc(Cn2cccc2)c2c1CN(Cc1ccoc1)C2 | 51.4
11 | CCn1c(C)cc(C(=O)NCc2cccc(S(=O)(=O)NC)c2)c1C | 62.01
12 | Cc1cnn(CC2CCCCN2CC(=O)Nc2nncs2)c1 (centres undefined) | 23.65
13 | COC1COC2(CCN(Cc3ccc4ccccc4n3)CC2)C1 (centres undefined) | -0.18
14 | Cn1cc(CNC2CCc3ncnn3C2)c(-c2cccnc2)n1 (centres undefined) | 13.53
15 | CCCC1COCCN1Cc1ccc(C(=O)O)cc1 (centres undefined) | 55.7
16 | COc1cc(C(C)NCc2ncccc2C)ccc1SC(F)F (centres undefined) | -48.24
17 | c1ccc(CN2CCCC(CNc3ncnc4c3CCNCC4)C2)cc1 (centres undefined) | 29.87
18 | NC(=O)N1CCCC1COC(=O)c1ccc(F)cc1Br (centres undefined) | 6.47
19 | O=C(O)c1ccn(-c2cccc(NC(=O)c3ccccc3Cl)c2)n1 | 23.43
20 | O=C(O)CCC(=O)N1CCN(CC2CC2)c2ncccc2C1 | 18.6
21 | Cc1ccc(CNCC2CNc3cc(C)nn3C2)cn1 (centres undefined) | 4.19
22 | O=C1NC[C@@]2(C(=O)O)CN(Cc3cccc(OC4CCCC4)c3)C[C@@H]12 | 62

Row | SMILES | INHIBITION [%]
23 | CCc1cnc(C)nc1NCC(O)CN1CCCCCC1 (centres undefined) | 80.68
24 | CCOCC1CN(Cc2cnn(C)c2)Cc2nn(CC3CC3)cc21 (centres undefined) | -50.35
25 | c1ccc(Cn2cc3c(n2)C(COCC2CC2)OCC3)nc1 (centres undefined) | 7.73
26 | Cn1cc2c(n1)C(CNC1CCOCC1)OCC2 (centres undefined) | -10.78
27 | Cn1ccnc1C1c2nc[nH]c2CCN1Cc1cccnc1 (centres undefined) | -7.68
28 | O=C(c1ccno1)N1CCOC[C@H](Oc2ccc(C(F)(F)F)cc2)C1 | 28.05
29 | CC(NC(=O)N1CCC[C@H]1CO)c1noc(-c2ccccc2)n1 (some centres undefined) | 5.28
30 | CN(C)C(=O)CN1CCC2(CCN(S(C)(=O)=O)CC2)C1=O | 39.73
31 | Cc1ncsc1CCN(C)C(=O)CN1CCCCC1=O | 17.2
32 | Cc1nc(C)c(CN2CCOC(CNc3cccnn3)C2)s1 (centres undefined) | -15.28
33 | CCCn1nc2c(cc1=O)CN(Cc1cc(C)no1)CC2 | 62
34 | CC(=O)Nn1ccc2c(nnc3c(-c4ccc(F)cc4)cnn32)c1=O | -27.89
35 | O=C(NCc1nnc2n1CCC2)c1ccc(Br)s1 | 22.39
36 | CNc1nc(C)c(C(=O)N2CCC(C(O)Cc3ccccc3)CC2)s1 (centres undefined) | 40.88
37 | Cc1ccc(C)c(NS(=O)(=O)c2cc3c(c(C(=O)O)c2)OCCO3)c1 | -5.09
38 | c1cnc(N2CCC3(CCN(CC4CCOC4)CC3)CC2)nc1 (centres undefined) | 42.27
39 | CS(=O)(=O)N1CCCC1c1cccc(Nc2nccs2)n1 (centres undefined) | 69.91
40 | Cc1noc(C)c1C(=O)NCC(C)N(C)C (centres undefined) | 8.37
41 | COCc1cncc2c1CCN(Cc1ccccn1)C2 | 0.3
42 | CCCN1CCN(Cc2nccn2CC)C(C)C1 (centres undefined) | 16.97
43 | CCCOc1cc(C)ccc1NC(=O)NCCNC(C)=O | -3.26
44 | COc1ccc(SC(C)C(=O)N2CCC(C(N)=O)CC2)cc1 (centres undefined) | -12.36

Row | SMILES | INHIBITION [%]
45 | CCN1CCN(C)C2(CCN(C(=O)CC(F)(F)F)CC2)C1=O | -2.81
46 | CN(C)C(=O)CN1CCC2(CCN(C(=O)N(C)C)CC2)C1=O | 54.01
47 | COCCn1/c(=N\C(=O)CN(C)S(C)(=O)=O)sc2cc(Cl)ccc21 | 52.05
48 | COCC(=O)N1CCN(C(C)=O)C[C@@H]1C(=O)OC | 23.53
49 | O=c1[nH]c2cc3c(cc2cc1CN1CCCC1c1ccccn1)OCO3 (centres undefined) | -8.01
50 | Cc1ccc(F)c(NS(=O)(=O)c2cc3c(c(C(=O)O)c2)OCCO3)c1 | -45.83
51 | CN(CCn1nc2ccccn2c1=O)CC(=O)NC1CC1 | 16.6
52 | CCCS(=O)(=O)N1C[C@@H]2C[C@H](C(=O)N3CCN(C)CC3)[C@H](C1)O2 | 72.68
53 | Cc1c(C(=O)NCCC(=O)N2CCOCC2)sc2ccc(F)cc12 | -6.64
54 | Cc1csc(N2CCN(C(=O)Cc3cccs3)CC2)n1 | 6.07
55 | COCC(NC(=O)NCc1sccc1C)c1ccco1 (centres undefined) | -6.4
56 | O=C(c1ccc(NC2CC2)nc1)N1CCCC(n2ccnc2)C1 (centres undefined) | -5.3
57 | COc1ccc(C2CCCN2C(=O)NCCNc2ccccn2)cc1 (centres undefined) | -34.82
58 | COc1c(CNC2CCCN(c3ncccn3)C2)c(C(C)C)nn1C (centres undefined) | 56.02
59 | Cc1nn(C)cc1Cn1c(=O)cnc2ccccc21 | 2.82
60 | Cc1nccc(-c2ccccc2)c1C(=O)N1CC[C@](C)(O)C(C)(C)C1 | 48.93
61 | COc1c(C2CCCN2C(=O)c2ccc(C(N)=O)s2)c(C)nn1C (centres undefined) | -21.71
62 | CN(C)C(=O)C1CCC2(CCNCC2)C1 (centres undefined) | 26.55
63 | CC(C)c1[nH]c2ncccc2c1CN1CCOCC1 | 68.53
64 | Cc1ccc(C(=O)N2CCC3(CC2)CN(CCN(C)C)C(=O)O3)c(F)c1 | 57.34
